# Laboratory results taken from PubChem BioAssay (NCI).
# Compounds without any hit were thinned out: in the full panel of roughly 83,000, 20% have a hit.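 Plates (96-well) were seeded with cells, treated with compound at one concentration, and incubated for 48 hours before percent growth was determined.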 Values without a mark were called inactive. Active and inactive are the calls of the source.
# Tested on: IGROV1 ovarian
# Experiment: NCI-60 one-dose screen, 48 h (100 = growth as untreated, 0 = no growth, -100 = all killed)
# Conditions: 10 µM
# Method: Growth inhibition of the IGROV1 human tumor cell line is measured as a screen for anti-cancer activity. Cells are grown in 96 well plates and exposed to the test compound for 48 hours. Compounds are tested at a single concentration, which is 10^-5 M for most compounds. The reported endpoint is percent growth (GI% or GIPRCNT), where numbers from 0 - 100% represent growth inhibition, and numbers from -100% - 0 represent cell death. For example, a value of 40 represents 60% growth inhibition. A value of 0 means no net growth occurred over the course of the experiment. A value of -40 indicates 40% of cells at the beginning of the experiment died by the end of the experiment. A value of -100 means all cells are dead at the end of the experiment.
# NCI-60 Human Tumor Cell Lines Screen was performed using the standard one-dose NCI protocol, which is described in more detail at https://dtp.cancer.gov/discovery_development/nci-60/default.htm.
# Compounds with GIPRCNT values below 10 were considered active. Activity score was based on GIPRCNT using the following formula: […]
# Score is 0 for GIPRCNT values of 100 or above, 50 for GIPRCNT values of 0, and 100 for GIPRCNT values of -100.
row,SMILES,growth
1,Nc1nnc(-c2c[nH]c3ncc(Br)cc23)c(-c2c[nH]c3ccc(Br)cc23)n1,36.5%
2,O=C(CN1CCN(c2ncnc3c2cnn3-c2ccccc2)CC1)Nc1ccc(Cl)cc1,48%
3,COc1ccc(NCc2cn(-c3ccc(C(=O)O)cc3)nc2-c2ccc(F)cc2)cc1C(F)(F)F,49.9%
4,O=C(CN1CCN(c2ncnc3c2cnn3-c2ccccc2)CC1)Nc1ccc(Br)cc1,58.1%
5,CCOc1ccc(/C=N/NC(=O)Cn2nc(Cc3ccc(OC)cc3)c3onc(C)c3c2=O)cc1,25.7%
6,COc1ccc(-n2c(SCC(=O)NNS(=O)(=O)c3ccccc3)nc3ccc(Cl)cc3c2=O)cc1,103%
7,O=C(c1ccccc1)c1ccc2nc(-c3ccccc3Br)[nH]c2c1,-58.9% (active)
8,CCn1c(SCC(=O)Nc2ccc(-c3nc4ccccc4[nH]3)cc2)nc2ccccc2c1=O,-52.5% (active)
9,COc1ccccc1-n1cc(C#N)c(N)c1C(=O)c1ccc(Cl)cc1Cl,38%
10,Cc1ccc(S(=O)(=O)N2CCN(S(=O)(=O)c3oc(-c4ccccc4)nc3C#N)CC2)cc1,80.5%
11,O=C(CC(=O)Nc1ccc(Oc2ncnc3scc(Nc4n[nH]c(=S)s4)c23)cc1)Nc1ccc(Br)cc1,106%
12,COc1ccc(C2c3sc4ccc(C)cc4c3Oc3nc[nH]c(=O)c32)cc1 (stereo not given),83.6%
13,Cn1cc(/C=C(/SS/C(=C/c2cn(C)c3cccc(C(=O)O)c23)C(=O)O)C(=O)O)c2c(C(=O)O)cccc21,113%
14,Cc1ccc(COc2ccc(NC(=O)Nc3ccc(Cl)c(C(F)(F)F)c3)cc2)cc1,79.2%
15,COc1ccc(C(=O)COc2ccc(NC(=O)Nc3ccccc3)cc2)cc1,94.8%
16,CCOC(=O)C1=C(N)N(c2ccc(C)cc2)C2=C(C(=O)CC(C)(C)C2)C1c1ccccc1Br (stereo not given),110%
17,Cc1ccc2sc3c(c2c1)Oc1nc[nH]c(=O)c1C3c1cccc(F)c1 (stereo not given),89.2%
18,Cn1cc(-c2nc(N)nnc2-c2c[nH]c3ccccc23)c2cc(Br)cnc21,23.2%
19,O=C(CSc1nc2ccccc2c(=O)n1-c1ccc(Cl)cc1)Nc1ccc(-c2nc3ccccc3[nH]2)cc1,53.2%
20,O=[N+]([O-])c1cccc(-c2nnc3c(/C=C/c4ccccc4O)nc4ccccc4n23)c1,68.8%

row,SMILES,growth
1,COc1ccc(Cn2cc(C#N)c(N)c2C(C)=O)c(OC)c1,112%
2,O=C(CSc1nc2ccccc2c(=O)n1-c1ccc(Cl)cc1)Nc1ccc(-c2nc3ccc([N+](=O)[O-])cc3[nH]2)cc1,64.2%
3,COc1cc2oc(-c3cccc(C(=O)Nc4ccc(Cl)cc4)c3)cc(=O)c2c(OCCN)c1OC,-73.7% (active)
4,COC(=O)CNC(=O)COc1c(OC)c(OC)cc2oc(-c3cccc(C(=O)Nc4ccc(Cl)cc4)c3)cc(=O)c12,58.4%
5,O=C(Nc1ccc(Oc2ncnc3scc(Nc4n[nH]c(=S)s4)c23)cc1)C1(C(=O)Nc2cccc(C(F)(F)F)c2)CC1,70%
6,COc1ccc(Cc2nn(CC(=O)N/N=C/c3ccc(Br)cc3)c(=O)c3c(C)noc23)cc1,37.6%
7,Cc1ccc2c(c1)C(=O)/C(=C/c1ccc([N+](=O)[O-])cc1)S2,63.8%
8,C#C[C@]1(O)CC[C@H]2[C@@H]3CC=C4c5sc(Nc6ccc(N(C)C)cc6)nc5CC[C@]4(C)[C@H]3CC[C@@]21C,9.97% (active)
9,Cc1ccc(-c2nc(C#N)c(S(=O)(=O)N3CCN(S(C)(=O)=O)CC3)o2)cc1,54.9%
10,COc1ccc(OC)c(-n2cc(C#N)c(N)c2C(=O)c2ccc(Cl)cc2Cl)c1,53.3%
11,C#C[C@]1(O)CC[C@H]2[C@@H]3CC=C4c5sc(Nc6cc(C)cc(C)n6)nc5CC[C@]4(C)[C@H]3CC[C@@]21C,26.2%
12,Cc1ccc2c(c1)C(=O)/C(=C/c1c[nH]c3ccccc13)S2,59.8%
13,Cc1cc(N=C2NC(=O)/C(=C/c3cc(C(C)(C)C)c(O)c(C(C)(C)C)c3)S2)n[nH]1,14.4%
14,CCOC(=O)c1ccc(NC(=O)CSC(CC(=O)c2sc(Nc3ccccn3)nc2C)c2ccccc2F)cc1 (stereo not given),14%
15,Cn1cc(-c2cc(N)n3nc(-c4cn(C)c5ccccc45)cc3n2)c2cc(F)ccc21,-41.5% (active)
16,O=C(Nc1ccc(OCC(=O)c2ccc(Cl)cc2)cc1)Nc1ccc(Cl)c(C(F)(F)F)c1,39.9%
17,O=C1NC(=S)S/C1=C\c1cn(-c2ccccc2)nc1-c1ccc([N+](=O)[O-])cc1,29.2%
18,Cn1cc(-c2nnc(N)nc2-c2c[nH]c3ccc(F)cc23)c2cc(Br)cnc21,50.4%
19,CC(C)(C)c1cc(/C=C2\S/C(=N/c3ncn[nH]3)NC2=O)cc(C(C)(C)C)c1O,17.7%
20,COc1ccc(C2c3sc4ccc(C)cc4c3Oc3nc(N)nc(N)c32)cc1 (stereo not given),79.1%
